Here are results for 14 compounds from PubChem BioAssay (NCATS).

Experiment [1] is described as follows: qHTS of pediatric cancer cell lines to identify multiple opportunities for drug repurposing: Confirmatory screen for A673 cells (AID 1347110).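 Further: cells exposed to compound for 48 h before the viability read; nearly all actives have a fitted effect of over 65% in size.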 Further: potency means the concentration at half of the fitted maximal effect. In a few lines:
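qHTS titration format: primary MIPE 0.78 nM-46 µM (11 pts), NPC 0.59 nM-46 µM; confirmation 11 pts. 48 h, CTG luminescence.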

Experiment [2] can be described thus: qHTS of pediatric cancer cell lines to identify multiple opportunities for drug repurposing: Confirmatory screen for NB-EBc1 cells (AID 1347115).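 Further: cells exposed to compound for 48 h before the viability read; nearly all actives have a fitted effect of over 45% in size.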 Further: potency means the concentration at half of the fitted maximal effect. In outline:
(§1)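 Cells (500-1,000/well) in growth media were settled 5 h at 37 degrees C, then given compounds for 48 h. Viability was read as CellTiter-Glo luminescence. Primary runs used MIPE at 11 points (0.78 nM-46 µM) and NPC at 8 points (0.59 nM-46 µM); follow-ups used 11 points.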
Background: In qHTS, concentration-response curves come from the screen itself.

Experiment [3] can be described thus: qHTS of pediatric cancer cell lines to identify multiple opportunities for drug repurposing: Confirmatory screen for TC32 cells (AID 1347118).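 Further: cells exposed to compound for 48 h before the read; nearly all actives have a fitted effect of over 65% in size.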 Further: potency means the concentration at half of the fitted maximal effect. In outline: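 Measured quantity: luminescence from CellTiter-Glo, reflecting metabolically active TC32 cells following 48 h of compound. Curves came straight from multi-point titrations, with 8 or 11 points in primary and 11 in confirmatory screening.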

Experiment [4] in a line: qHTS of pediatric cancer cell lines to identify multiple opportunities for drug repurposing: Primary screen for Rh41 cells (AID 1347108). Further: nearly all actives have a fitted effect of over 70% in size. Further: potency means the concentration at half of the fitted maximal effect. In outline: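 Luminescence from CellTiter-Glo served as readout of metabolically active cells after 48 h compound exposure. Titrations: MIPE 11-point, from 0.78 nM; NPC 8-point, from 0.59 nM (final). Concentration-response curves came straight from the primary screen.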

A short description of experiment [5]: qHTS of pediatric cancer cell lines to identify multiple opportunities for drug repurposing: Confirmatory screen for NB1643 cells (AID 1347109). Further: nearly all actives have a fitted effect of over 45% in size. Further: potency means the concentration at half of the fitted maximal effect. In outline: as §1
Experiment [6] can be described thus: qHTS of pediatric cancer cell lines to identify multiple opportunities for drug repurposing: Confirmatory screen for BT-12 cells (AID 1347112). Further: nearly all actives have a fitted effect of over 55% in size. Further: potency means the concentration at half of the fitted maximal effect. In outline:
as §1

Experiment [7] is described as follows: qHTS of pediatric cancer cell lines to identify multiple opportunities for drug repurposing: Confirmatory screen for DAOY cells (AID 1347114). Further: nearly all actives have a fitted effect of over 65% in size. Further: potency means the concentration at half of the fitted maximal effect. In a few lines: (§2)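 Viability measured as metabolically active cells via CellTiter-Glo luminescence following 48 hours of compound exposure, 11-point dilutions in confirmatory testing. 500-1,000 cells/well plated 5 hours before dosing; controls were DMSO and 2.3 µM bortezomib.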

Experiment [8] in a line: qHTS of pediatric cancer cell lines to identify multiple opportunities for drug repurposing: Confirmatory screen for BT-37 cells (AID 1347117). Further: nearly all actives have a fitted effect of over 55% in size. Further: potency means the concentration at half of the fitted maximal effect. In a few lines:
as §1

Experiment [9] is described as follows: qHTS of pediatric cancer cell lines to identify multiple opportunities for drug repurposing: Confirmatory screen for SK-N-MC cells (AID 1347111).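 Further: potency means the concentration at half of the fitted maximal effect; cells exposed to compound for 48 h before the readout; nearly all actives have a fitted effect of over 70% in size.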 In a few lines: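 Metabolically active cells were quantified by ATP-dependent luminescence (CellTiter-Glo, 15 min at room temperature) following 48 h treatment. Cells had been plated at 500-1,000 per well and settled for 5 h beforehand.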

Experiment [10] is described as follows: qHTS of pediatric cancer cell lines to identify multiple opportunities for drug repurposing: Confirmatory screen for SJ-GBM2 cells (AID 1347116). Further: nearly all actives have a fitted effect of over 60% in size. In outline: as §2

Inconclusive results are not listed. Activity calls are given as the source filed them. The call rests on the fitted dose curve; in most records, active means well fitted curve in the direction sought with a large enough effect; inconclusive means small, poorly fitted or top-dose-only effect, or another doubt; inactive means no such curve, though single readings can be large; an effect the other way counts as inactive or inconclusive.

On to `CC[C@@H]1C=C(C)C[C@H](C)C[C@H](OC)[C@H]2O[C@@](O)(C(=O)C(=O)N3CCCC[C@@H]3C(=O)O[C@H](C(C)=C[C@@H]3CC[C@H](Cl)[C@H](OC)C3)[C@H](C)[C@@H](O)CC1=O)[C@H](C)C[C@H]2OC`, for which, in experiment [1], the Potency entry is “inactive”. The Potency in experiment [2] is 23.3 µM (active); in experiment [3] it was 18.5 µM (active).

In the case of `COc1cccc(-c2cc(=O)c3ccccc3o2)c1N`, the Potency entry in experiment [4], in [5], in experiment [6], in [7], in experiment [2] and in experiment [8] was “inactive” in each case. In experiment [3], the Potency was 20.8 µM (active).

For the compound `CO[C@H]1C(=O)[C@]2(C)[C@@H](OC)C[C@H]3OC[C@@]3(OC(C)=O)[C@H]2[C@H](OC(=O)c2ccccc2)[C@]2(O)C[C@H](OC(=O)[C@H](O)[C@@H](NC(=O)OC(C)(C)C)c3ccccc3)C(C)=C1C2(C)C`, the Potency was 0.0059 µM (active) in [1], 0.0033 µM (active) in experiment [9] and 0.0033 µM (active) in experiment [3]. In addition, the Potency entry in [2] and in [10] was “inactive” throughout.

Regarding `CO[C@H]1C[C@@H]2CC[C@@H](C)[C@@](O)(O2)C(=O)C(=O)N2CCCC[C@@H]2C(=O)O[C@H]([C@H](C)C[C@@H]2CC[C@H](OP(C)(C)=O)[C@H](OC)C2)CC(=O)[C@H](C)C=C(C)[C@@H](O)[C@@H](OC)C(=O)[C@H](C)C[C@H](C)C=CC=CC=C1C`, in experiment [5], the Potency result was “inactive”. Also, the Potency is 11.7 µM (active) in [9] and 10.4 µM (active) in experiment [3].

As for `O=c1cc(-c2ccc(O)cc2)oc2cc(O)cc(O)c12`, the Potency entry in experiment [7] and in experiment [10] was “inactive” throughout.

On to `O=C(NCc1ccncc1)C12C[C@H]3C[C@@H](C1)CC(c1ccc(Cl)cc1)(C3)C2`, for which the Potency in experiment [4] was 23.5 µM (active); in [1] it was 9.27 µM (active); in experiment [9], 9.27 µM (active); in [6] it was 26.1 µM (active); in [7], 13.1 µM (active); in experiment [8] it was 20.8 µM (active). The Potency in experiment [3] was 9.27 µM (active).

As for `COc1ncc(-c2ccc3nccc(-c4ccnnc4)c3c2)cc1NS(=O)(=O)c1ccc(F)cc1F`, the Potency was 0.465 µM (active) in experiment [5]; 0.208 µM (active) in experiment [1]; 0.0329 µM (active) in [9]; 8.27 µM (active) in experiment [2]; 0.465 µM (active) in experiment [8]; 0.0369 µM (active) in experiment [3].

`COc1ccc(-c2coc3cc(O)cc(O)c3c2=O)cc1`: the Potency is 0.117 µM (active) in experiment [1], 1.04 µM (active) in experiment [9] and 1.04 µM (active) in [3]. The Potency result in experiment [6], in experiment [7], in experiment [2] and in [8] was “inactive” in each case.

For the compound `O=C(O)c1ccc(-c2c[nH]c3ncc(-c4ccccc4)cc23)cc1C1CCCC1`, the Potency result in [5], in [1], in experiment [6], in [7], in experiment [2] and in experiment [10] was “inactive” throughout. Also, the Potency entry in experiment [8] and in experiment [3] was “inactive” throughout. Besides, the Potency in [9] is 9.27 µM (active).

Regarding `CN[C@@H](C)C(=O)N[C@H]1CN(C(=O)CC(C)C)CC[C@H]2CC[C@@H](C(=O)NC(c3ccccc3)c3ccccc3)N2C1=O`, the Potency result in experiment [5], in experiment [6], in experiment [2] and in [10] was “inactive” each time. The results for the Potency in experiment [9] and in [3] were 7.37 µM (active) and 8.27 µM (active), respectively.

Regarding `CC[C@]1(O)C[C@@H]2CN(CCc3c([nH]c4ccccc34)[C@@](C(=O)OC)(c3cc4c(cc3OC)N(C=O)[C@@H]3C45CCN4CC=C[C@](CC)([C@H]45)[C@@H](OC(C)=O)[C@]3(O)C(=O)OC)C2)C1` (some centres not stated), the Potency result in [5], in experiment [1], in experiment [6], in experiment [2] and in [8] was “inactive” each time.

For `Cc1[nH]c(C=C2C(=O)Nc3ccc(S(=O)(=O)Cc4c(Cl)cccc4Cl)cc32)c(C)c1C(=O)N1CCC[C@H]1CN1CCCC1`, the Potency in experiment [5] is 11.7 µM (active); in [1], 13.1 µM (active); in experiment [9], 9.27 µM (active); in experiment [8], 18.5 µM (active); in experiment [3] it was 11.7 µM (active). The Potency entry in [2] was “inactive”.

In the case of `O=C(O)c1ccc(-c2cc3cccnc3c(-c3ccc4nonc4c3)n2)cc1`, the Potency in experiment [1] is 0.928 µM (active); in experiment [9], 2.33 µM (active); in experiment [6], 4.14 µM (active); in experiment [3], 2.61 µM (active).

In the case of `N[C@@]1(C(=O)O)CS(=O)(=O)[C@H]2[C@H](C(=O)O)[C@H]21`, the Potency entry in experiment [4], in experiment [1], in [7] and in experiment [2] was “inactive” each time. Further, the Potency in experiment [9] is 0.0465 µM (active); in experiment [8] it was 0.737 µM (active); in experiment [3] it was 0.0522 µM (active).
